Legend:
[1] = system: Vero E6 infected with SARS-CoV-2; experiment: morphology score (similarity to uninfected cells); higher = more like uninfected cells; conditions: 24 h
[2] = system: Vero E6 infected with SARS-CoV-2; experiment: SARS-CoV-2 infection rate relative to infected DMSO; higher = more infection, active = 60 or less; conditions: 24 h

Compound	morphology score [1]	SARS-CoV-2 infection rate [2]
COc1cccc(CN(C(=O)CC(C)(C)C)[C@H]2C[C@@H](C(=O)N3CCNCC3)N(Cc3ccc4c(c3)OCO4)C2)c1 (10 µM)	0.0543	102% (inactive)
COc1cc2c(cc1OC)CN(CCc1ccc(NC(=O)c3cccc4c(=O)c5cccc(OC)c5[nH]c34)cc1)CC2 [elacridar] (10 µM)	0.0355	102% (inactive)
Clc1ccc(C(c2ccccc2Cl)C(Cl)Cl)cc1 (centres undefined) [mitotane] (10 µM)	-0.173	112% (inactive)
Cc1cc(Cl)ccc1OCCCC(=O)NO [droxinostat] (10 µM)	0.199	90% (inactive)
CCC1(CC)C(=O)NC(=O)N(C)C1=O [metharbital] (10 µM)	0.221	91.5% (inactive)
COc1ccc(OC)c(CN(C(C)=O)c2cc(F)ccc2Oc2ccccc2)c1 (10 µM)	0.0987	95% (inactive)
CO[C@H]1C[C@H](O[C@H]2CC[C@@]3(C)[C@H](CC[C@@H]4[C@@H]3CC[C@]3(C)[C@@H](C5=CC(=O)OC5)[C@@H](OC(C)=O)C[C@]43O)C2)O[C@@H](C)[C@@H]1O [oleandrin] (0.833333 µM)	-0.173	118% (inactive)
N#Cc1c(Oc2ccc(F)c(NC(=O)Cc3cccc(C(F)(F)F)c3)c2)ccc2nc(NC(=O)C3CC3)sc12 (10 µM)	-0.304	108% (inactive)
CCC(=O)c1ccc(OCC(O)CN2CCN(c3ccccc3)CC2)cc1 (centres undefined) [centpropazine] (10 µM)	0.0954	93.5% (inactive)
CN1CCc2cc3c(cc2[C@H]1[C@@H]1OC(=O)c2c1ccc1c2OCO1)OCO3 [bicuculline-(+)] (10 µM)	-0.0434	98% (inactive)
COc1cc(NC(=O)c2cccc(-n3cc(NC(=O)Nc4cccc(C)c4)cn3)c2)cc(OC)c1OC (10 µM)	-0.0791	104% (inactive)
NC1=NC(=O)N([C@H]2C[C@H](O)[C@@H](CO)O2)CN1 (10 µM)	0.0264	106% (inactive)
Cc1c(I)c(=O)n(-c2ccccc2)n1C [iodoantipyrine] (10 µM)	0.0311	118% (inactive)
CSc1ccc(C(=O)/C=C/c2cc(C)c(OC(C)(C)C(=O)O)c(C)c2)cc1 [elafibranor] (10 µM)	0.00446	110% (inactive)
CC(C)N(CCCCOCC(=O)NS(C)(=O)=O)c1cnc(-c2ccccc2)c(-c2ccccc2)n1 [selexipag] (10 µM)	-0.0772	116% (inactive)
COc1ccc2ccc(=O)oc2c1CC=C(C)C [osthol] (10 µM)	0.243	107% (inactive)
C[C@@H](NCCCc1cccc(C(F)(F)F)c1)c1cccc2ccccc12 [cinacalcet] (10 µM)	0.845	20% (active)
O=C(O)CCNc1cc(N2CCc3ccccc3CC2)nc(-c2cccnc2)n1 (10 µM)	0.165	108% (inactive)
CC(=O)SCCC(=O)N1[C@H](C)CCC[C@@H]1C(=O)O [methiopril] (10 µM)	0.0927	102% (inactive)
CCOc1cc2ncc(C#N)c(Nc3ccc(OCc4cccc(F)c4)c(Cl)c3)c2cc1NC(=O)/C=C/CN(C)C (10 µM)	-0.202	99.5% (inactive)
Cc1ncc(C)n2nc([C@@H]3C[C@H]3c3nc4c5cccnc5ccn4c3C)nc12 (10 µM)	-0.0961	106% (inactive)
Cc1nc2c(O)cccc2c(=O)[nH]1 (10 µM)	-0.0261	114% (inactive)
c1ccc2c(Oc3nc(Nc4ccc(N5CCOCC5)cc4)c4ncn(C5CCCCC5)c4n3)cccc2c1 [purmorphamine] (10 µM)	-0.227	113% (inactive)
Cc1nc(Nc2ccc(F)cc2)nc(N2CCc3ccccc3C2C)c1C (centres undefined) [revaprazan] (10 µM)	0.59	42.5% (active)
C[n+]1cccc(C(=O)[O-])c1 [trigonelline] (0.833333 µM)	0.0676	108% (inactive)
CC(C)NCC(O)COc1ccc(COCCOC(C)C)cc1 (centres undefined) [bisoprolol] (10 µM)	-0.0255	106% (inactive)
CC[C@]12C=CCN3CC[C@@]4(c5cc([C@@]6(C(=O)OC)C[C@@H]7C[C@@H](C(C)(F)F)CN(Cc8c6[nH]c6ccccc86)C7)c(OC)cc5N(C)[C@H]4[C@@](O)(C(=O)OC)[C@@H]1OC(C)=O)[C@@H]32 [Vinflunine Ditartrate] (10 µM)	-0.12	105% (inactive)

Source: the supplement of paper PMC13380429
